Among the data in PubChem BioAssay (NCI) are growth values, retold here.

The structures appear in SMILES notation. The panel holds about 83,000 compounds, 20% with a hit somewhere; the sample as a whole holds those more often.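 Results are percent growth after 48 hours of single-concentration exposure. 100 means growth as in untreated cells, lower positive values show inhibition; negative values down to -100 show cell death.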 Active and inactive are the calls of the source.

This experiment deals with HCC-2998 colon. Nature of the experiment: NCI-60 one-dose screen, 48 h (100 = growth as untreated, 0 = no growth, -100 = all killed). To be noted: 10 µM unless noted. The method, then:
Growth inhibition of the HCC-2998 human tumor cell line is measured as a screen for anti-cancer activity. Cells are grown in 96 well plates and exposed to the test compound for 48 hours. Compounds are tested at a single concentration, which is 10^-5 M for most compounds. The reported endpoint is percent growth (GI% or GIPRCNT), where numbers from 0 - 100% represent growth inhibition, and numbers from -100% - 0 represent cell death. For example, a value of 40 represents 60% growth inhibition. A value of 0 means no net growth occurred over the course of the experiment. A value of -40 indicates 40% of cells at the beginning of the experiment died by the end of the experiment. A value of -100 means all cells are dead at the end of the experiment.
NCI-60 Human Tumor Cell Lines Screen was performed using the standard one-dose NCI protocol, which is described in more detail at https://dtp.cancer.gov/discovery_development/nci-60/default.htm.
Compounds with GIPRCNT values below 10 were considered active. Activity score was based on GIPRCNT using the following formula: […]
Score is 0 for GIPRCNT values of 100 or above, 50 for GIPRCNT values of 0, and 100 for GIPRCNT values of -100.
As to `O=C(Nc1cccc(C(F)(F)F)c1)Nc1ccc(OCc2nnc(-c3ccc(Cl)cc3)o2)c(F)c1`, the growth is 72.1% (inactive).

Regarding `C=Cc1nn2c(CCC(=O)c3nc4ccccc4[nH]3)nnc2s1`, the growth is 98% (inactive).

With `O=C1c2ccccc2C(=O)c2c1cccc2-n1nnc2ccccc21`, the growth was 83.4% (inactive).

With `COc1ccc(C(=O)Nc2nc(-c3ccc(Cl)cc3)cs2)cc1`, the growth was 112% (inactive).

On to `COc1ccc(C(=O)C(C)Br)cc1OC` (stereo not given), for which the growth was 101% (inactive).

For the compound `COc1cc(C2CC(=O)Nc3c2cc(Br)c2ccccc32)cc(Br)c1OC` (stereo not given), the growth was 90.9% (inactive).

`COc1cc(/C=C2\COc3ccc(O)c(O)c3C2=O)cc(OC)c1`: the growth was 25.1% (inactive).

Regarding `CCCn1cnc2c1c(=O)n(CCCCC(C)=O)c(=O)n2C`, the growth is 100% (inactive).

Turning to `COC1=CC(c2ccc[nH]2)=N/C1=C\c1[nH]c(C)c(C(=O)CCC(=O)Oc2ccc3c(c2)CCC2C3CC[C@]3(C)C(=O)CC[C@@H]23)c1C` (stereo not given in full), the growth was 79.8% (inactive).

As to `CC(=O)Oc1ccc(C23c4ccccc4C2(OC(C)=O)c2cc(OC(C)=O)ccc23)cc1` (stereo not given), the growth is 59.2% (inactive).

For the compound `CCc1ccc(CCN2C(=O)c3ccccc3C2=O)nc1`, the growth was 112% (inactive).

Turning to `Clc1ccc(-c2nc(-c3cccs3)no2)c(Cl)c1`, the growth is 68% (inactive).

Take `C[n+]1c2ccccc2c(Nc2ccc(N3CCCCC3)cc2)c2[nH]c3ccccc3c21`: the growth is -96.1% (active).

Turning to `CC(=O)NCCSC(=O)C(=O)SCCNC(C)=O`, the growth is -45.3% (active).

With `CC1=CSC2=NCCN12`, the growth was 108% (inactive).

Regarding `Nc1ccc(C2=NN(c3ccccc3)C(c3ccc(Cl)cc3)C2)cc1` (stereo not given), the growth was 76.8% (inactive).

Consider `Cc1ccc([N+](=O)[O-])cc1NC(=O)Nc1cccc(F)c1`, for which the growth was 91.8% (inactive).

Turning to `COc1ccc(-c2cncn2-c2ccc(-c3nc4cc(OC)c(OC)c(OC)c4s3)cc2)cc1N`, the growth was 80.5% (inactive).

As to `Oc1[nH]c2ccccc2c1/C=c1/ccc2c(c1)N=C(c1cc(F)cc(F)c1)N=2`, the growth was 81.1% (inactive).

Regarding `CCN1C2=C(SC(=S)C1=C1SC(C(=O)OC)=C(C(=O)OC)S1)SC(=Nc1ccc(OC)cc1)C2=O`, the growth was -66.3% (active).

Take `CCCc1nn(C)c2c(=O)[nH]c(-c3cc(S(=O)(=O)N4CCN(C)CC4)ccc3OCC)nc12`: the growth was 108% (inactive).

On to `Oc1ccccc1/C=N\Nc1ccccc1`, for which the growth is 79.6% (inactive).

For the compound `c1cncc(CNc2ccccc2-c2nnc(Nc3ccc4c(c3)OCO4)o2)c1`, the growth is 20.1% (inactive).

On to `CCCCCCC/C(=N\N=C(N)N)c1ccc(O)cc1`, for which the growth was -77% (active).

As for `O=C1CCCN1C1CCN(Cc2cc3ccccc3[nH]c2=O)c2ccccc21` (stereo not given), the growth was 96.4% (inactive).

As for `CC(C)c1ccc(C(=O)Nc2sc3c(CN(C)C)c(O)ccc3c2C(N)=O)cc1`, the growth is -54.6% (active).

Turning to `O=C(Nc1ccccc1Cl)c1cnc2ccc(C3CCNCC3)cn12`, the growth was 123% (inactive).

For `CC(=O)Oc1ccc(C2OC(c3ccc4ccccc4c3OC(C)=O)=NN2C(C)=O)c(OC(C)=O)c1` (stereo not given), the growth is 29.9% (inactive).

Take `CN1COc2ccc3ccccc3c2C1`: the growth was 93% (inactive).

For `S=C1SCN(Cc2ccccc2)CN1Cc1ccco1`, the growth was 103% (inactive).

Take `Cc1ccc(NC(=O)Nc2ccc(-c3cccnc3)cc2N2CCC(CO)CC2)cc1`: the growth was 14.1% (inactive).

For `C[C@]12CC[C@@H]3c4ccc(O)cc4CC[C@H]3[C@@H]1CC[C@@H]2NS(=O)(=O)c1cccc(Br)c1`, the growth was 89.4% (inactive).

In the case of `O=C(/C=C/c1ccccc1)CC(c1ccccc1)N1CCOCC1` (stereo not given), the growth is 20.8% (inactive).

`CC(C)[C@]12O[C@H]1[C@@H]1O[C@]13[C@]1(O[C@H]1C[C@H]1C4=C(CC[C@@]13C)C(=O)OC4)[C@@H]2OC(=O)CN(C)C`: the growth is -37.2% (active).

For `CC(=O)NC1(C(=O)O)CCCC1`, the growth is 138% (inactive).

With `COc1ccc(Nc2ccnc(NCCCNc3ccnc4cc(Cl)ccc34)n2)cc1`, the growth is -74.9% (active).

As to `CN(CCOc1ccc(CC2SC(=O)NC2=O)cc1)c1ccccn1` (stereo not given), the growth was 112% (inactive).

Consider `COC(=O)C[C@@H]1CC=CC(=O)/C1=C(O)/C=C/c1ccccc1`, for which the growth is -95.1% (active).

Turning to `CC(=O)Oc1c(C)c(OC(C)=O)c2c(c1C(C)=O)OC1CC(=O)C(C(C)=O)=C(O)C21C` (stereo not given), the growth is 102% (inactive).

Consider `Cc1cc(C(C)(C)c2cc(C)c(O)c(CN(C)C)c2)cc(CN(C)C)c1O`, for which the growth was 82.1% (inactive).
